Seven compounds from PubChem BioAssay (NCATS) can be followed below.

The structures appear in SMILES notation. Records with an inconclusive call do not appear. Calls of active or inactive are those of the source. Unless noted, calls follow the shape of the dose curve; as a rule, active = well fitted curve in the direction sought with a large enough effect; inconclusive = small, poorly fitted or top-dose-only effect, or another doubt; inactive = no such curve, though single readings can be large; an effect the other way counts as inactive or inconclusive.

The nature of experiment [1]: Cytotoxicity counterscreen for inhibitors of SARS-CoV-2 cell entry (AID 1645845; calls by dose curve; also: nearly all actives have a fitted effect of over 50% in size). In a few lines: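 Expi293F/hACE2 cells seeded overnight; cpd pin-transferred in DMSO, 1 h preincubation, + media, 48 h 37 C 5% CO2; ATPLite 1step luminescence; normalized to cells and no cells.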
Background: The purpose of a counterscreen is to sort out artefacts and off-target activity.

A further experiment has as its system CRL-7250. Kind of experiment: qHTS assay to identify novel small-molecules to repurpose for Merkel cell carcinoma treatment (AID 1296009). Also: nearly all actives have a fitted effect of over 60% in size. Conditions: MCC and control cell lines, CellTiter-Glo viability, 72 h; series mostly up to 92 µM. In outline: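 Cells exposed to NPC (8-point) and MIPE (11-point) compound dilutions for 72 hr at 37 degree celsius; viability read by CellTiter-Glo luminescence, normalized to no-cell and DMSO in-plate controls.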
In general terms: qHTS replaces the single test concentration by a dilution series.

Experiment [2] in a line: P-glycoprotein substrates identified in KB-8-5-11 adenocarcinoma cell line, qHTS therapeutic library screen (AID 1346987). Also: potency is read from the fitted curve at half-maximal effect; nearly all actives have a fitted effect of over 65% in size. In outline: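 KB-8-5-11: colchicine-selected sub-line of KB-3-1 over-expressing P-gp; assay medium lacked colchicine. 72 h drug exposure at 37 degree C, CellTiter-Glo.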
Experiment [3] has as its system Zika virus NS2B-NS3 protease (unlinked complex). As to the kind of experiment: Primary screen GU Rhodamine qHTS for Zika virus inhibitors: Unlinked NS2B-NS3 protease assay (AID 1347159). Also: % is scaled to controls: 0 for no effect and ±100 for the full control effect; nearly all actives have a fitted effect of over 60% in size. In a few lines:
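Noncovalent NS2B hydrophilic domain/NS3 protease complex (25 nM final) in 10 mM Tris-HCl pH 8.0, 0.01% Tween 20, preincubated 15 min with compounds (up to 114 microM), then 1.5 microM Rhodamine110 substrate. Fluorescence change over 15 min fitted to 4-parameter Hill.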

The subject of experiment [4] is Zika virus NS2B-NS3 protease (linked construct). Kind of experiment: Primary screen NINDS Rhodamine qHTS for Zika virus inhibitors (AID 1347160). Also: % is scaled to controls: 0 for no effect and ±100 for the full control effect; nearly all actives have a fitted effect of over 55% in size. In a few lines: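 Purified NS2B-NS3 protease with the NS2B hydrophilic domain joined by a flexible linker (25 nM) in 10 mM Tris-HCl pH 8.0, 0.01% Tween 20, preincubated 15 min at RT with compound; Rhodamine110 peptide substrate 1.5 µM; fluorescence change over 15 min; 4-parameter Hill fit.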

Experiment [5] concerns the target Calcium and integrin-binding protein 1 (Homo sapiens) (UniProt Q99828). As to the kind of experiment: Primary qHTS for Identification of Calcium Integrin Binding Protein 1 (CIB1) Competitor (AID 1508620).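 Also: GST tagged CIB1 binding a fluorescein labelled alphaIIb integrin peptide tracer; top concentration of the series differs between compounds; % is scaled to controls: 0 for no effect and ±100 for the full control effect.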 In outline: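 Fluorescence polarization competition: CIB1-GST (1 uM final) preincubated with compound 15 min at room temperature, then FITC-labeled alphaIIb peptide (100 nM final) added for another 15 min. Polarization read at Ex 480/Em 540.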

Experiment [6] addresses Cytochrome P450 2D6 (Homo sapiens) (UniProt P10635). Kind of experiment: Cytochrome P450 family 2 subfamily D member 6 (CYP2D6) small molecule antagonists: luciferase biochemical (cell-free) qHTS assay (AID 1645840; active = well fitted curve in the direction sought with a large enough effect in the repeat runs; an effect the other way counts as inactive or inconclusive; also: potency is read from the fitted curve at half-maximal effect; nearly all actives have a fitted effect of over 55% in size). In outline: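 P450-Glo luminescent screen: recombinant CYP2D6 enzyme–proluciferin substrate mix preincubated with compound 10 min at room temperature, then NADPH regeneration added for 1 h at room temperature. Detection reagent added for 20 min; luciferin light read as relative luminescence units.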

Experiment [7] deals with Glutathione peroxidase 1 (Homo sapiens) (UniProt P07203). As to the kind of experiment: Primary qHTS Assay for Inhibitors of Recombinant Selenoprotein Glutathione Peroxidase 1 (GPX1) (AID 1845191). Also: % is scaled to controls: 0 for no effect and ±100 for the full control effect; nearly all actives have a fitted effect of over 65% in size. In a few lines: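 Recombinant GPX1 (10 nM final) was preincubated with compound for 30 min at room temperature, then reacted with 1 mM GSH, 0.5 mM CHP, 0.5 mM NADPH and 100 nM glutathione reductase; NADPH fluorescence (340/450 nm) was read at 0 and 15 min.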

The target of experiment [8] is Luciferin 4-monooxygenase (Photinus pyralis) (UniProt P08659). Kind of experiment: Primary firefly luciferase (FLuc) qHTS assay for identification of artifact compounds. (AID 1845220). Also: nearly all actives have a fitted effect of over 60% in size.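 As to activity change, negative = inhibition: plate controls were DMSO vehicle for no effect and no enzyme for full effect.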 Conditions: outcome: dose series up to 54.1 µM unless noted. In outline:
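Reaction readout was CCD-imaged luminescence, taken 5 min after adding 10 nM purified firefly enzyme to compound-treated wells holding 10 uM luciferin and ATP in pH 7.6 buffer.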

The nature of experiment [9]: Primary fluorescence-based thiol-reactive (MSTI) qHTS assay for identification of artifact compounds. (AID 1845221). Also: nearly all actives have a fitted effect of over 65% in size. Also: potency is read from the fitted curve at half-maximal effect. In a few lines:
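First, 4 uM MSTI in 2% DMSO/PBS pH 7.4 was dispensed; next, compounds were added; then plates sat 1 h at room temperature without light. Finally, emission at 598 nm was recorded.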

In experiment [10] the test system is Nanoluciferase (engineered Oplophorus gracilirostris luciferase). Kind of experiment: Primary Nanoluciferase (NLuc) qHTS assay for identification of artifact compounds. (AID 1845222).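 Also: NLuc secreted into diluted conditioned medium of S16 cells; 0% = DMSO and -100% = no enzyme.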 In outline: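 Concentration-response data were obtained by luminescence after 5 min with Nano-Glo substrate at 1:100. The enzyme was diluted S16 NLuc-expressing cell medium, preincubated with compound for 15 min at RT. Curves were fitted with a 4-parameter Hill model.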

The subject of the next experiment is C33A. As to the kind of experiment: Primary qHTS to identify gynecologic anti-cancer compounds using libraries of approved drugs and bioactive compounds (AID 1345084). Also: % is scaled to controls: 0 for no effect and ±100 for the full control effect; nearly all actives have a fitted effect of over 55% in size. Conditions: Gynecologic cancer cell panel viability, ATPlite luminescence, 48 h; series mostly up to 57.5 µM. In a few lines:
(§1)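 48 h compound exposure at 37 C, 5% CO2; five-point qHTS. ATPlite luminescence readout of cell ATP.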

The next experiment relates to CAOV3. Described as above. Conditions: Gynecologic cancer cell panel viability, ATPlite luminescence, 48 h; series mostly up to 57.5 µM. In a few lines: as §1
Background: ATP-based viability assays read luminescence as a measure of living cells.

In the next experiment the test system is CASKI. The experiment is described as above. Conditions: Gynecologic cancer cell panel viability, ATPlite luminescence, 48 h; series mostly up to 57.5 µM. In outline: as §1
The next experiment concerns Es-2. The experiment is described as above. Conditions: Gynecologic cancer cell panel viability, ATPlite luminescence, 48 h; series mostly up to 57.5 µM. In outline:
as §1

The subject of the next experiment is HeLa. Described as above. Conditions: Gynecologic cancer cell panel viability, ATPlite luminescence, 48 h; series mostly up to 57.5 µM. In a few lines:
as §1

In a further experiment the test system is Hek293T. The experiment is described as above. Conditions: Gynecologic cancer cell panel viability, ATPlite luminescence, 48 h, control line for the selectivity index; series mostly up to 57.5 µM. In outline: as §1
The subject of a further experiment is JEG-3. The description is as above. Conditions: Gynecologic cancer cell panel viability, ATPlite luminescence, 48 h; series mostly up to 57.5 µM. In a few lines:
as §1

The next experiment concerns OV90. Described as above. Conditions: Gynecologic cancer cell panel viability, ATPlite luminescence, 48 h; series mostly up to 57.5 µM. In a few lines:
as §1

In another experiment the test system is PA-1. The description is as above. Conditions: Gynecologic cancer cell panel viability, ATPlite luminescence, 48 h; series mostly up to 57.5 µM. In outline: as §1
In a further experiment the test system is Tov-21-G. The description is as above. Conditions: Gynecologic cancer cell panel viability, ATPlite luminescence, 48 h; series mostly up to 57.5 µM. In a few lines: as §1
Another experiment relates to Tov112D. The experiment is described as above. Conditions: Gynecologic cancer cell panel viability, ATPlite luminescence, 48 h; series mostly up to 57.5 µM. In a few lines:
as §1

Experiment [11] is described as follows: Primary qHTS to identify inhibitors of SARS-CoV-2 cell entry (AID 1645846; calls by dose curve; also: nearly all actives have a fitted effect of over 45% in size). Conditions: activity change, negative = inhibition: at 57.1 µM (top of the series) unless noted. In outline:
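Using luciferase-reporting pseudoviruses carrying Wuhan-Hu-1 spike, the screen tracks entry into stably ACE2-expressing cells over 48 hr. Activity is expressed relative to spike particles versus particles lacking any fusion protein.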

Experiment [12] is described as follows: Primary qHTS for inhibitors of nuclear receptor binding SET domain protein 2 (NSD2) in an RCH-ACV wild type WT cells (2C) (AID 1645877). Also: potency is read from the fitted curve at half-maximal effect; nearly all actives have a fitted effect of over 70% in size.
Experiment [13] concerns the target Phospholipid hydroperoxide glutathione peroxidase GPX4 (Homo sapiens) (UniProt P36969). Kind of experiment: Primary qHTS Assay for Inhibitors of Recombinant Selenoprotein Glutathione Peroxidase 4 (GPX4) (AID 1845192). Also: % is scaled to controls: 0 for no effect and ±100 for the full control effect; nearly all actives have a fitted effect of over 65% in size. In a few lines:
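GR-coupled readout: 100 nM GR, 1 mM GSH, 0.5 mM NADPH; NADPH fluorescence (ex 340/em 450 nm) read at t=0 and after 15 min RT. GPX4 200 nM, preincubated 30 min with compound; substrate 0.5 mM CHP.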

Experiment [14] in a line: Primary redox qHTS assay for identification of artifact compounds. (AID 1845223).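 Also: 0% = DMSO and 100% = reference compound.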 In outline:
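Amplex Red (25 uM) and HRP (250 mU/mL) in HBSS, with compounds for 15 min, then 250 uM DTT for 30 min, room temperature, dark. Fluorescence 525/598 nm read; normalized to DMSO and 10 uM DA3003; Hill fit.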

Experiment [15] can be described thus: P-glycoprotein substrates identified in KB-3-1 adenocarcinoma cell line, qHTS therapeutic library screen (AID 1346986).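 Also: potency is read from the fitted curve at half-maximal effect; potency is for cytotoxicity meaning loss of cell viability; nearly all actives have a fitted effect of over 60% in size.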 In a few lines: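 KB-3-1 parental cells and P-gp-overexpressing KB-8-5-11 (colchicine omitted during assay) plated at 500 cells/well, dosed in dose-response, incubated 72 h at 37 degree C. CellTiter-Glo luminescence read; KB-8-5-11 also tested with tariquidar.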

A short description of experiment [16]: qHTS drug screen for cell cycle checkpoint inhibitors in PARPi-resistant BRCA-mutant ovarian cancer cell lines. (AID 1963452; calls by dose curve). Conditions: PEO1/OlaR viability, CellTiter-Glo luminescence, 96 h, stronger effect = lower value. In outline: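 PEO1, PEO4 and PEO1/OlaR ovarian cancer cells, 600 per well, exposed 96 h at 37C to a dilution series. Viability read by CellTiter-Glo luminescence, normalized to DMSO and empty wells; activity summarized as Z-AUC.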

Glutathione peroxidase 1 (Homo sapiens), sequence (P07203 whole entry, looked up): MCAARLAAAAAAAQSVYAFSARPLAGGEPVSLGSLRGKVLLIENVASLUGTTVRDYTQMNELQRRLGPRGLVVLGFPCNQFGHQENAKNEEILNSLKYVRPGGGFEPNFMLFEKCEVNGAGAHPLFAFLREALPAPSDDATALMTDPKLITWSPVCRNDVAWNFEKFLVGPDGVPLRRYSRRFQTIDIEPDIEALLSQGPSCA
Calcium and integrin-binding protein 1 (Homo sapiens), sequence (Q99828 whole entry, looked up): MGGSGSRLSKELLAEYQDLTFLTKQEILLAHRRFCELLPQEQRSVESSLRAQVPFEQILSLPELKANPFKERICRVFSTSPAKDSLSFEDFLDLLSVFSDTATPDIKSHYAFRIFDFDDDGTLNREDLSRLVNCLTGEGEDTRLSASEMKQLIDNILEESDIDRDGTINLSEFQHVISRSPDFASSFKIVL
Phospholipid hydroperoxide glutathione peroxidase GPX4 (Homo sapiens), sequence (P36969 whole entry, looked up): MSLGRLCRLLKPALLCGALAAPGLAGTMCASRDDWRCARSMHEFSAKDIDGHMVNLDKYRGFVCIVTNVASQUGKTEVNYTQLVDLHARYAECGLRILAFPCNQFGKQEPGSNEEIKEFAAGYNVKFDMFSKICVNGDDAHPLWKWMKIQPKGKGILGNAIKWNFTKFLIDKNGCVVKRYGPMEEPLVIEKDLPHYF
Cytochrome P450 2D6 (Homo sapiens), sequence (P10635 whole entry, looked up): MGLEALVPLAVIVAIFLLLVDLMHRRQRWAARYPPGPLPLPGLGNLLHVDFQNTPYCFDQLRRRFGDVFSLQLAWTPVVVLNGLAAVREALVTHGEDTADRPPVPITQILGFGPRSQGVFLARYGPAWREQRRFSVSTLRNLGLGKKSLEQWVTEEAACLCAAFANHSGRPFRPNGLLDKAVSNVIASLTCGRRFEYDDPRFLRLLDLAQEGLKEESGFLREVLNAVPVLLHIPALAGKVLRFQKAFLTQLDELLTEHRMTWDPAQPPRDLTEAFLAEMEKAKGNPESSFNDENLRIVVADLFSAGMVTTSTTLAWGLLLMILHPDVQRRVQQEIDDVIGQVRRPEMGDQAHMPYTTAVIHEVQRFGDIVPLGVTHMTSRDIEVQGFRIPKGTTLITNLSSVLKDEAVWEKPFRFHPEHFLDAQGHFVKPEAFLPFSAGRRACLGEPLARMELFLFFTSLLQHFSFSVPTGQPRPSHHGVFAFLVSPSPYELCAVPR

In the case of `C=C1C(=O)OC(CCCCCCCC)C1C(=O)O` (configuration not stated), the Potency entry (in [1]; with CRL-7250) was “inactive” throughout.
In the case of `C[C@@H](CN1CCC(n2c(=O)[nH]c3cc(Br)ccc32)CC1)NC(=O)[C@@H]1C[C@H]1c1ccccc1`, the results for the Potency in experiment [2] and in [6] were 20.6 µM (active) and 13.5 µM (active), respectively. The Potency result in experiment [3], in [4], in [5], in experiment [7], in experiment [9] and in experiment [10] was “inactive” throughout. The Potency result in the experiment with C33A, in the experiment with CAOV3, in the experiment on CASKI, with Es-2, with HeLa and in the experiment on Hek293T was “inactive” throughout. Besides, the Potency result in the experiment with JEG-3, with OV90, in the experiment on PA-1, with Tov-21-G and in the experiment with Tov112D was “inactive” throughout. The call in experiment [8] was inactive.
Regarding `COc1ccc2cc(OCC3(C(=O)O)CN(C(=O)c4ccc(F)cc4)C3)ccc2c1`, the Potency entry (in [1]; in the experiment with CRL-7250) was “inactive” each time. For the same compound, the activity change, negative = inhibition in experiment [11] was -2.33%.
`NC1CCC(N[C@@H]2C[C@H]2c2ccccc2)CC1` (some centres not stated): the Potency entry (in experiment [1]; in the experiment with CRL-7250) was “inactive” each time. Besides, the activity change, negative = inhibition in experiment [11] is -44.4%.
In the case of `CCC(CC)CC1(C(=O)Nc2ccccc2SC(=O)C(C)C)CCCCC1`, the Potency result (in [1]; in the experiment on CRL-7250) was “inactive” throughout.
As for `C=CC(C)(C)C12C=C(O)C(=O)N3/C(=C\c4cnc[nH]4)C(=O)NC31N(OC)c1ccccc12` (configuration not stated), the Potency entry in [4], in [5], in experiment [7], in experiment [13], in experiment [10] and in experiment [14] was “inactive” each time. Besides, the Potency entry in the experiment on C33A, with CAOV3, with CASKI, in the experiment on Es-2, with HeLa and in the experiment on JEG-3 was “inactive” throughout. Moreover, the Potency entry in the experiment on OV90, with Tov-21-G and in the experiment on Tov112D was “inactive” throughout. For the same compound, the Potency is 10 µM (active) in experiment [12] and 4.12 µM (active) in [9]. In addition, the outcome in [8] is “inactive [at 25.7 µM]”.
Consider `COc1cc2c(cc1F)C(c1ccccc1Cl)=Nc1c(n[nH]c1C)N2`, for which the Potency in experiment [15] was 2.06 µM (active); in [2] it was 1.3 µM (active); in [12], 1.03 µM (active). Moreover, the Potency result in [1], in experiment [7] and in experiment [13] was “inactive” throughout. Also, the figures for the Z-AUC in [16], in experiment [16] (measured here: PEO1 parental Z-AUC) and in experiment [16] (measured here: PEO4 Z-AUC) were -0.71 (inactive), -0.883 and -0.718, respectively.
